Source: PubChem
Only some compounds are listed: those with a hit (about 19% of all), similar ones and a draw of the others.
TGFb SMAD3 inh – inhibitors of TGF-b signaling. AID 588855. HepG2 CAGA-GFP TGF-b/SMAD3 reporter, GFP fluorescence, 18 h; TGF-beta stimulated, 500 pg/mL final. Potency, µM (doses to about 46.1 µM), inactives show at the highest dose activity, negative = inhibition, hits mostly inhibitors. 410,000 tested, 1.2% active; note: potency is the fitted concentration of half-maximal effect; % is set by controls: 0 for no effect and ±100 for the full control effect; nearly all actives have a fitted effect of over 65% in size
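Smad-responsive CAGA-GFP expression was quantified in HEPG2 cells exposed to compounds and 500 pg/mL final TGF-beta for 18 h at 37 degrees C; unstimulated wells defined full inhibition.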
HepG2 tox – kills HepG2 cells in TGF-b inhibitor counter-screen; Potency, µM (titrated, usually from 46.1 µM), for inactives: at the top dose activity change, negative = cytotoxicity, actives largely listed as cytotoxic; AID 588856; 410,000 tested, 0.76% active; HepG2 CAGA-GFP viability, ATP luminescence, 18 h; note: potency is the fitted concentration of half-maximal effect
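HepG2 CAGA-GFP cells (1000/well, DMEM with 1% FBS) received compound, then TGF-beta at 500 pg/mL final, and were incubated 18 hours at 37 degrees C. Viability was read by CellTiter-Glo luminescence. Media-only wells were set as complete cell-killing and DMSO as no toxicity.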
IL1B secr inh – blocks inflammasome-driven IL-1 beta release | THP-1 LPS/ATP IL-1B secretion, AlphaLISA, 16 h; stronger effect = lower value | 360,000 tested, 4.7% active | activity change, % at 57.5 µM | AID 743279; in the data active = activity change below about -50%; inconclusive = mostly about -30% to -49%; note: % is set by controls: 0 for no effect and ±100 for the full control effect
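Secreted IL-1B measured by AlphaLISA bead assay after 16 h compound exposure of THP-1 cells; compounds (final up to 57.5 uM) added 1 h before LPS (250 ng/mL) and ATP (1.25 mM) stimulation; lower signal means less secretion.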
DT40 TDP1 CPT – growth inhibition of DT40 Tdp1-/-;hTDP1 cells with camptothecin (screen for TDP1 inhibitors); 420,000 tested, 12% active; Potency, µM (titrated, usually from 46.2 µM), for the others: at the highest dose activity change, negative = growth inhibition, actives largely listed as inhibitors; chicken DT40 Tdp1-/-;hTDP1 cells + 20 nM CPT, ATP luminescence, 48 h; note: potency is the fitted concentration of half-maximal effect; % is set by controls: 0 for no effect and ±100 for the full control effect; nearly all actives have a fitted effect of over 55% in size
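Cell growth measured by CellTiter-Glo luminescence after a minimum 48 h, 37 C compound exposure with 20 nM CPT in Tdp1-knockout DT40 cells stably expressing hTDP1, seeded 400/well; qHTS titration format.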
S-ASM inh – blocks human secretory acid sphingomyelinase. placental ASM, HMU-PC fluorogenic substrate, 60 min. AID 504937. 340,000 tested, 0.006% active. Potency, µM (top dose mostly 57.5 µM), inactives show top-dose activity change, negative = inhibition, most hits filed as inhibitors; note: potency is the fitted concentration of half-maximal effect
Target sequence (P17405 47-631 limits assumed): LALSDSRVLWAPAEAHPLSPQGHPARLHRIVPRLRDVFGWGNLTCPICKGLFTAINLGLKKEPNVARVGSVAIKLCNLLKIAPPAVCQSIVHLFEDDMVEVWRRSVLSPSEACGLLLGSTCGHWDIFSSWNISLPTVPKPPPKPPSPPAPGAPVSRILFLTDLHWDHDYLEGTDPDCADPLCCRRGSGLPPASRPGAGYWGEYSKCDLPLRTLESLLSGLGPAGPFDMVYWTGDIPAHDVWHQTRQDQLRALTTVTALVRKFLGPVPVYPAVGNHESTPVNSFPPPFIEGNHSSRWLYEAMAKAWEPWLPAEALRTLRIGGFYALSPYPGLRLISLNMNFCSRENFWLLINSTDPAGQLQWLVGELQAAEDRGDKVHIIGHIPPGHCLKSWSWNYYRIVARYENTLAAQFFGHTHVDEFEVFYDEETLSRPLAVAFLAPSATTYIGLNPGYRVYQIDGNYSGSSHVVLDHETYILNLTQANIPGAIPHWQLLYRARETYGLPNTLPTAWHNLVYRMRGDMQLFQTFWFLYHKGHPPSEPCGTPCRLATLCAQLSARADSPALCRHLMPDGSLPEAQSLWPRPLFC
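Steps: dispense placental human ASM, pin compound, wait 10 min at room temperature, add HMU-PC0 substrate at 9 uM final, incubate 60 min at 37 °C, add stop solution raising pH to 10, read fluorescence.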
TDP1 cell noCPT – qHTS for Inhibitors of human tyrosyl-DNA phosphodiesterase 1 (TDP1): qHTS in cells in absence of CPT; AID 686978, 2013; 420,000 tested, 15% active; DT40 Tdp1-/- hTDP1 cells, no CPT, ATP luminescence, 48 h; Potency, µM (titrated, usually from 46.2 µM), for inactives: at the highest dose activity change, negative = growth inhibition, hits mostly inhibitors; note: potency is the fitted concentration of half-maximal effect; % is set by controls: 0 for no effect and ±100 for the full control effect; nearly all actives have a fitted effect of over 55% in size
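Stably hTDP1-transfected Tdp1-null chicken DT40 cells were treated with library compounds minus camptothecin and grown for at least 48 hr at 37 °C, after which cellular ATP was quantified by luminescence.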
* = called active by the depositor. Unless noted, calls come from the whole dose curve; as a rule, active = well fitted curve in the direction sought with a large enough effect; inconclusive = small, poorly fitted or top-dose-only effect, or another doubt; inactive = no such curve, though single readings can be large; an effect the other way counts as inactive or inconclusive.

Screening COc1ccc(/C=N/Nc2nnc(-c3ccccc3)c(=O)[nH]2)cc1 returned TGFb SMAD3 inh -24%, HepG2 tox -8%, IL1B secr inh -71*, DT40 TDP1 CPT 12µM*, S-ASM inh 1% and TDP1 cell noCPT 7.3µM*.
For CNc1ccc(/C=C2\C=Cc3ccccc32)cc1 the results were TGFb SMAD3 inh inconclusive, HepG2 tox -52%, DT40 TDP1 CPT inconclusive and TDP1 cell noCPT -99%.
Screening O=S(=O)(Cc1cc(NCc2ccccc2)nc(-c2ccccn2)n1)c1ccccc1 returned TGFb SMAD3 inh -6%, HepG2 tox -26%, IL1B secr inh 39, DT40 TDP1 CPT 4.6µM*, S-ASM inh -2% and TDP1 cell noCPT 4.6µM*.
`COc1ccc([C@H]2CC(=O)C[C@@H](CCn3cc(-c4nccn4C)nn3)O2)cc1` gave IL1B secr inh -4, DT40 TDP1 CPT 5% and TDP1 cell noCPT -18%.
`COc1ccc2nc(C)cc(Nc3ccc(N4CCN(C)CC4)cc3)c2c1` gave TGFb SMAD3 inh -1%, HepG2 tox 0%, IL1B secr inh -106*, DT40 TDP1 CPT 4.6µM*, S-ASM inh -8% and TDP1 cell noCPT 3.3µM*.
`COc1ccc(S(=O)(=O)N2CCOCC2)cc1C(=O)N(C)CCOc1ccc(Cl)cc1` gave TGFb SMAD3 inh -33%, HepG2 tox -31%, IL1B secr inh 3, DT40 TDP1 CPT inconclusive, S-ASM inh 2% and TDP1 cell noCPT 16µM*.
CN(Cc1ccccc1)C(=O)Cn1nnc(-c2ccccc2)c1COc1ccccc1 was read as TGFb SMAD3 inh 15%, HepG2 tox -3%, IL1B secr inh -26, DT40 TDP1 CPT inconclusive and TDP1 cell noCPT 21µM*.
COc1ccc(CNC(=O)c2sc(=O)n(Cc3ccccc3C)c2C)cc1 was read as TGFb SMAD3 inh 1%, HepG2 tox -23%, IL1B secr inh -10, DT40 TDP1 CPT inconclusive and TDP1 cell noCPT inconclusive.
`O=C(CSc1ncn[nH]1)CSc1ncn[nH]1` gave TGFb SMAD3 inh -19%, HepG2 tox 30%, IL1B secr inh 2, DT40 TDP1 CPT -8%, S-ASM inh -1% and TDP1 cell noCPT -13%.
For O=C(/C=C/c1c(F)cccc1Cl)Nc1cccnc1 the results were TGFb SMAD3 inh -4%, HepG2 tox -16%, IL1B secr inh 7, DT40 TDP1 CPT inconclusive, S-ASM inh 4% and TDP1 cell noCPT inconclusive.
O=C(Cn1ncc2c([nH]c3ccccc32)c1=O)Nc1ccc(CN2CCCCC2)cc1 was read as TGFb SMAD3 inh -12%, HepG2 tox -62%, IL1B secr inh 101, DT40 TDP1 CPT inconclusive, S-ASM inh -5% and TDP1 cell noCPT 18µM*.
For COc1ccc(CSc2nc3ccccc3c(=O)n2CCCN2CCOCC2)cc1F the results were TGFb SMAD3 inh -18%, HepG2 tox 6%, IL1B secr inh -6, DT40 TDP1 CPT inconclusive, S-ASM inh -3% and TDP1 cell noCPT inconclusive.
For O=C(Cc1ccc(Br)cc1)NCCCn1ccnc1 the results were TGFb SMAD3 inh 3%, HepG2 tox -2%, IL1B secr inh 14, DT40 TDP1 CPT 24%, S-ASM inh 2% and TDP1 cell noCPT 4%.
For COC(C[C@H]1O[C@H]1C(=O)[C@@H](C)OCc1ccccc1)OC the results were TGFb SMAD3 inh -5%, HepG2 tox -7%, IL1B secr inh -13, DT40 TDP1 CPT 10µM*, S-ASM inh 3% and TDP1 cell noCPT inconclusive.
Screening CCn1c(=O)cc(SCC(=O)Nc2ccc(OC)c(OC)c2)c2ccccc21 returned TGFb SMAD3 inh -3%, HepG2 tox -34%, IL1B secr inh inconclusive, DT40 TDP1 CPT 18µM*, S-ASM inh -5% and TDP1 cell noCPT 23µM*.
COc1ccc(NC(=O)CNC(=O)CC23CC4CC(CC(C4)C2)C3)c(OC)c1 was read as TGFb SMAD3 inh -1%, HepG2 tox -10%, IL1B secr inh 13, DT40 TDP1 CPT inconclusive, S-ASM inh -1% and TDP1 cell noCPT inconclusive.
For O=C(NC1CC1)c1ccc(CS(=O)c2ccccc2)o1 (stereo not drawn) the results were TGFb SMAD3 inh -12%, HepG2 tox -17%, IL1B secr inh -28, DT40 TDP1 CPT 1%, S-ASM inh 8% and TDP1 cell noCPT -17%.
For OC1CCCN(Cc2c3ccccc3cc3ccccc23)C1 (stereo not drawn) the results were TGFb SMAD3 inh -13%, HepG2 tox -12%, IL1B secr inh -17, DT40 TDP1 CPT -16%, S-ASM inh 19% and TDP1 cell noCPT inconclusive.
`COc1cccc(-c2cncnc2NCCc2cnc[nH]2)c1` gave DT40 TDP1 CPT 2.6µM* and TDP1 cell noCPT inconclusive.
`CC1CCN(S(=O)(=O)c2ccc3c(c2)CCN3C(=O)Nc2cccc(Br)c2)CC1` gave HepG2 tox 1%, DT40 TDP1 CPT -18% and TDP1 cell noCPT -5%.
For COc1cc2c(NC3CCN(C)CC3)nc(N3CCCCC3)nc2cc1OCCOCCN1CCCC1 the results were TGFb SMAD3 inh inconclusive, HepG2 tox -2%, DT40 TDP1 CPT 13µM* and TDP1 cell noCPT inconclusive.
`CCC(=O)C1CCCN(C(=O)CCc2nnc(C3(c4ccc(Cl)cc4)CCC3)o2)C1` (stereo not drawn) gave TGFb SMAD3 inh inconclusive, HepG2 tox 0%, IL1B secr inh 1, DT40 TDP1 CPT 23µM*, S-ASM inh 4% and TDP1 cell noCPT inconclusive.
`Cc1ccc(-c2csc(NC(=O)c3c(C)noc3C)n2)cc1C` gave TGFb SMAD3 inh -24%, HepG2 tox -38%, IL1B secr inh -17, DT40 TDP1 CPT 18µM*, S-ASM inh -20% and TDP1 cell noCPT 13µM*.
